# Data from PubChem BioAssay (NCATS).
# Several values for one entry are separate records, joined by “and”; a condition that tells them apart may be missing. Identical values can stand only once. Inconclusive results are not listed. Entries that show only a call come without a potency. Activity calls are given as the source filed them. Unless noted, calls come from the whole dose curve; as a rule, active = well fitted curve in the direction sought with a large enough effect; inconclusive = small, poorly fitted or top-dose-only effect, or another doubt; inactive = no such curve, though single readings can be large; an effect the other way counts as inactive or inconclusive.
# Experiments:
# [1] = target: Luciferin 4-monooxygenase (Photinus pyralis) (UniProt P08659); assay: Biochemical firefly luciferase enzyme assay for NPC (AID 624030);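 note: purified P. pyralis luciferase at 10 nM with luciferin and ATP substrate; nearly all actives have a fitted effect of over 70% in size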
# Summary of the method: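 Purified P. pyralis luciferase at 10 nM in 50 mM Tris Acetate (final), luminescence read within 5 minutes of enzyme addition to compounds. Activity normalised to PTC124 versus DMSO; concentration-response curves classed by r2, magnitude and activity.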
# [2] = qHTS profiling for inhibitors of Plasmodium falciparum proliferation (AID 504749); note: nearly all actives have a fitted effect of over 60% in size; note: potency is the fitted concentration of half-maximal effect; settings: P. falciparum in erythrocytes, SYBR Green DNA, 72 h, at 12.8 µM (top of the series)
# Summary of the method: (§1)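 P. falciparum-infected erythrocytes (0.3% parasitemia, 2.5% hematocrit) incubated with compound 72 h at 37 C, 5% CO2. Parasite DNA detected by SYBR Green after lysis, overnight at room temperature; normalised to 0.29 uM artemisinin and DMSO.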
# CP215 = assay: as above; settings: P. falciparum in erythrocytes, SYBR Green DNA, 72 h; series mostly up to 28.7 µM
# Summary of the method: as §1
# CP237 = assay: as above; settings: P. falciparum in erythrocytes, SYBR Green DNA, 72 h; series mostly up to 28.7 µM
# Summary of the method: as §1
# CP262 = assay: as above; settings: P. falciparum in erythrocytes, SYBR Green DNA, 72 h; series mostly up to 28.7 µM
# Summary of the method: as §1
# CP266 = assay: as above; settings: P. falciparum in erythrocytes, SYBR Green DNA, 72 h; series mostly up to 28.7 µM
# Summary of the method: as §1
# CP315 = assay: as above; settings: P. falciparum in erythrocytes, SYBR Green DNA, 72 h; series mostly up to 28.7 µM
# Summary of the method: as §1
# CP325 = assay: as above; settings: P. falciparum in erythrocytes, SYBR Green DNA, 72 h; series mostly up to 28.7 µM
# Summary of the method: as §1
# Dd2 = assay: as above; settings: P. falciparum in erythrocytes, SYBR Green DNA, 72 h; series mostly up to 28.7 µM
# Summary of the method: as §1
# FAB9 = assay: as above; settings: P. falciparum in erythrocytes, SYBR Green DNA, 72 h; series mostly up to 28.7 µM
# Summary of the method: as §1
# ICS = assay: as above; settings: P. falciparum in erythrocytes, SYBR Green DNA, 72 h; series mostly up to 28.7 µM
# Summary of the method: as §1
# JCK = assay: as above; settings: P. falciparum in erythrocytes, SYBR Green DNA, 72 h; series mostly up to 28.7 µM
# Summary of the method: as §1
# TAB165 = assay: as above; settings: P. falciparum in erythrocytes, SYBR Green DNA, 72 h; series mostly up to 28.7 µM
# Summary of the method: as §1
# [3] = target: Peroxisome proliferator-activated receptor gamma (Homo sapiens) (UniProt P37231); assay: qHTS assay for small molecule agonists of peroxisome proliferator-activated receptor gamma signaling (AID 588536; active = well fitted curve in the direction sought with a large enough effect in the signal ratio, with a control signal flat, not every such curve was filed as active; the % refers to the signal ratio)
# Summary of the method: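 Test agents, titrated, stimulated HEK293 UAS-bla cells overnight (16 h, 37 C). Substrate CCF4 was then added for two hours at room temperature before fluorescence reading.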
# [4] = target: Peroxisome proliferator-activated receptor gamma (Homo sapiens) (UniProt P37231); assay: qHTS assay for small molecule antagonists of peroxisome proliferator-activated receptor gamma signaling (AID 588537; active = well fitted inhibition curve with a large enough effect in the signal ratio, with a control signal flat, not every such curve was filed as active; the % refers to the signal ratio;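 note: reporter cells co-stimulated with 50 nM rosiglitazone agonist during compound treatment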)
# Summary of the method: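 PPARγ-UAS-bla HEK293 cells (3000/well) in 1% charcoal/dextran-stripped FBS are treated with compound, then stimulated with 50 nM rosiglitazone for 16 h at 37 °C. Read-out is CCF4 β-lactamase fluorescence after 2 h at RT. IC50 comes from Hill fits normalised to rosiglitazone and DMSO.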
# [5] = target: Thyroid hormone receptor beta (Homo sapiens) (UniProt P10828); assay: qHTS assay for small molecule agonists of thyroid hormone receptor beta signaling (AID 588545; calls by dose curve)
# Summary of the method: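 Efficacy and EC50 values derive from Hill fits of qHTS titration data, normalized to 10 nM T3 and DMSO-only wells. HEK 293 reporter cells were stimulated for 18 hrs at 37 C, with beta-lactamase activity measured by CCF4 fluorescence.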
# [6] = qHTS assay for small molecule antagonists of retinoid X receptor alpha signaling (AID 588546; active = well fitted inhibition curve with a large enough effect in the signal ratio, with a control signal flat, not every such curve was filed as active; the % refers to the signal ratio;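 note: cells stimulated with 9-cis-retinoic acid as agonist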); settings: HEK293T RXRa-UAS-bla, beta-lactamase ratio, antagonist mode; measured here: W530 green channel, cytotoxicity proxy
# Summary of the method: (§2)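 Beta-lactamase reporter inhibition, read as CCF4 fluorescence ratio (ex 405, em 460/530 nm) after 2 h at RT. HEK293T UAS-bla cells, 2500/well, were stimulated with 9-cis-RA at 500 or 100 nM final alongside test compound for 18 h at 37 C.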
# [7] = target: Retinoic acid receptor RXR-alpha (Homo sapiens) (UniProt P19793); assay: as above; settings: HEK293T RXRa-UAS-bla, beta-lactamase ratio, antagonist mode
# Summary of the method: as §2
# [8] = qHTS assay for small molecule activators of the p53 signaling pathway (AID 651743; active = well fitted activation curve with a large enough effect in the signal ratio, not every such curve was filed as active; the % refers to the signal ratio); settings: HCT-116 p53RE-bla, beta-lactamase FRET ratio, 16 h; stronger effect = higher value
# Summary of the method: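 p53RE-bla HCT-116 cells carrying a beta-lactamase reporter under p53 response elements were exposed to compounds for 16 hours at 37 C. Reporter activity read as fluorescence after 2 hours at room temperature with LiveBLAzer B/G FRET substrate.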
# [9] = qHTS assay for environmental chemicals that activate the Aryl hydrocarbon Receptor (AhR) signaling pathway (AID 651777); settings: 1A2-DRE human hepatoma cells, luciferase, 24 h; stronger effect = higher value; note: nearly all actives have a fitted effect of over 15% in size
# Summary of the method: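 Measured luciferase activity, read 30 min after One-Glo addition at room temperature, from human hepatoma cells bearing a dioxin response element–CYP1A2 promoter reporter and exposed to compound for 24 hr at 37 C.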
# Thyroid hormone receptor beta (Homo sapiens), sequence (P10828 whole entry, looked up): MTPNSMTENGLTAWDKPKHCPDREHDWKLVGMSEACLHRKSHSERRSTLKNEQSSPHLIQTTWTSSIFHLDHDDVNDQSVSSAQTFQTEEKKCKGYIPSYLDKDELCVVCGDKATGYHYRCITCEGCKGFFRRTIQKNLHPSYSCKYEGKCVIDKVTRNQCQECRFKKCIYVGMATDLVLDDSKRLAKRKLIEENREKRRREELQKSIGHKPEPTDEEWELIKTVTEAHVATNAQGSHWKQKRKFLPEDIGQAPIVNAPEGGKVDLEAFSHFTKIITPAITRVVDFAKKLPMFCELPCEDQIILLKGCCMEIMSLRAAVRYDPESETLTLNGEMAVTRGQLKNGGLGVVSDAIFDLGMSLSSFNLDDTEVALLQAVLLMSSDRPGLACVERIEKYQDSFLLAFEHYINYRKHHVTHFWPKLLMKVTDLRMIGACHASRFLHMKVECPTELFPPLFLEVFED
# Peroxisome proliferator-activated receptor gamma (Homo sapiens), sequence (P37231 whole entry, looked up): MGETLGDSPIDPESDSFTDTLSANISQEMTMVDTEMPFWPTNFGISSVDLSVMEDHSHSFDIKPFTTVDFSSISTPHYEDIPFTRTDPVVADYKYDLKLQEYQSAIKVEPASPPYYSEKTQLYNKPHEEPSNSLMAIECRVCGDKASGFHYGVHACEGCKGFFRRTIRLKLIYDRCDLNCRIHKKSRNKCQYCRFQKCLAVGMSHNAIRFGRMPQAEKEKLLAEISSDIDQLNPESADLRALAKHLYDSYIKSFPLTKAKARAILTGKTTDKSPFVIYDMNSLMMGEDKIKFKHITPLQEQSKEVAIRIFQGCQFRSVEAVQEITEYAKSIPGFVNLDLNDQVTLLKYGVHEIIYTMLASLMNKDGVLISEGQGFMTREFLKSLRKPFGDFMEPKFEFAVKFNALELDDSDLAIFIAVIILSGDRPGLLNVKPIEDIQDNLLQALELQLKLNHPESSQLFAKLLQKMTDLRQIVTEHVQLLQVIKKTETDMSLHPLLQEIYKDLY
# Retinoic acid receptor RXR-alpha (Homo sapiens), sequence (P19793 whole entry, looked up): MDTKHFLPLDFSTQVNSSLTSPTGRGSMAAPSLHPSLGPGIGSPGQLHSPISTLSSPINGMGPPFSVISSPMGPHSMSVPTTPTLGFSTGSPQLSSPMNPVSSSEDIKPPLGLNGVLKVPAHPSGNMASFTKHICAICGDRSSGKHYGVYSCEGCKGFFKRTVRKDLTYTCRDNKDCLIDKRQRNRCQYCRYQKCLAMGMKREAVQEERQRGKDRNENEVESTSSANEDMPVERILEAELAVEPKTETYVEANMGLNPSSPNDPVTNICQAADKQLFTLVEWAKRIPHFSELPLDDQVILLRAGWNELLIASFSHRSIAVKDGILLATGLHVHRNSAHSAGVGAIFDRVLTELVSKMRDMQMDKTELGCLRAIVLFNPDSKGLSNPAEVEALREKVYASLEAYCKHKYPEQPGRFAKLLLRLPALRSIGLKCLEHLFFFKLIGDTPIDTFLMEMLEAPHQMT
# Luciferin 4-monooxygenase (Photinus pyralis), sequence (P08659 whole entry, looked up): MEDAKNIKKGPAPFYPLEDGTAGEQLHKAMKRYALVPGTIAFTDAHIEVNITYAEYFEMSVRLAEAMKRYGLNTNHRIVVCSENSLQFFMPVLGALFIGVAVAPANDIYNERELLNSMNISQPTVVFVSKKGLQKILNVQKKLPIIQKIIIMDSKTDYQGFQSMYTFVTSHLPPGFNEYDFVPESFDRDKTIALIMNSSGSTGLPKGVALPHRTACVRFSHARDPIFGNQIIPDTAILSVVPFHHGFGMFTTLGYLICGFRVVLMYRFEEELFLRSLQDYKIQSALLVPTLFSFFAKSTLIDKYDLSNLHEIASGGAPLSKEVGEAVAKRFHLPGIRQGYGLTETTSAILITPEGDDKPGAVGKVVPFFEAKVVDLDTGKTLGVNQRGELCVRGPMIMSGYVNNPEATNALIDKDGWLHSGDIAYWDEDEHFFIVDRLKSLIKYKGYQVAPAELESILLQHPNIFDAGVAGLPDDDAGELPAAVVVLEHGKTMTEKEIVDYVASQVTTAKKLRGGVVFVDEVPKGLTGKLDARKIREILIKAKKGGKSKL
smiles,measurement,setting,value
C[C@@H](C(=O)O)c1ccc(-c2ccccc2)c(F)c1,Potency,[1],inactive
same,"activity, negative = inhibition",[2]; parasite line A,6.83% (inactive)
same,"activity, negative = inhibition",[2]; parasite line B,6.59% (inactive)
same,Potency,CP215,inactive
same,Potency,CP237,inactive
same,Potency,CP262,inactive
same,Potency,CP266,inactive
same,Potency,CP315,inactive
same,Potency,CP325,inactive
same,Potency,Dd2,inactive
same,Potency,FAB9,inactive
same,Potency,ICS,inactive
same,Potency,JCK,inactive
same,Potency,TAB165,inactive
CC(C)=CCC/C(C)=C/CC/C(C)=C/CO,outcome,[3],inactive
same,outcome,[4],inactive
same,outcome,[5],inactive
same,max response,[6],-7.11%
same,max response,[7],5.64% (inactive)
same,activation,[8],1.11% (inactive)
same,activation,[9],1.51% (inactive)
CCOC(=O)C(CCc1ccccc1)NC1CCc2ccccc2N(CC(=O)O)C1=O (stereo not given),Potency,[1],inactive
same,Potency,CP215,inactive
same,Potency,CP237,10 µM (active)
same,Potency,CP262,inactive
same,Potency,CP266,inactive
same,Potency,CP315,inactive
same,Potency,CP325,inactive
same,Potency,Dd2,11.2 µM (active)
same,Potency,FAB9,inactive
same,Potency,ICS,6.31 µM (active)
same,Potency,JCK,inactive
same,Potency,TAB165,11.2 µM (active)
CC(=O)[C@H]1[C@H](C#N)C[C@H]2[C@@H]3CC=C4C[C@@H](O)CC[C@]4(C)[C@H]3CC[C@@]21C,outcome,[3],inactive
same,outcome,[4],inactive
same,outcome,[5],inactive
same,max response,[6],9.02%
same,max response,[7],-3.98% (inactive)
same,activation,[8],0.753% (inactive) and -1.56% (inactive)
same,activation,[9],-1.23% (inactive) and 0.356% (inactive)
